GASC-1 inh – inhibitors of human GASC-1 (JMJD2C) demethylase | GST-JMJD2C(1-420) H3K9me3 demethylation, DELFIA europium | inhibition, % at 2.35 µM | hit rate 0.069% among 330,000 | Q9H3R0;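 active = more than half of a compound's replicate wells show inhibition beyond 50%, single wells judged on their own value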;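 also: signal counts dimethyl H3K9 product captured on neutravidin plate; 0% = median of DMSO wells and 100% = 0.3 times that DMSO median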
Target sequence (Q9H3R0 1-420 limits assumed): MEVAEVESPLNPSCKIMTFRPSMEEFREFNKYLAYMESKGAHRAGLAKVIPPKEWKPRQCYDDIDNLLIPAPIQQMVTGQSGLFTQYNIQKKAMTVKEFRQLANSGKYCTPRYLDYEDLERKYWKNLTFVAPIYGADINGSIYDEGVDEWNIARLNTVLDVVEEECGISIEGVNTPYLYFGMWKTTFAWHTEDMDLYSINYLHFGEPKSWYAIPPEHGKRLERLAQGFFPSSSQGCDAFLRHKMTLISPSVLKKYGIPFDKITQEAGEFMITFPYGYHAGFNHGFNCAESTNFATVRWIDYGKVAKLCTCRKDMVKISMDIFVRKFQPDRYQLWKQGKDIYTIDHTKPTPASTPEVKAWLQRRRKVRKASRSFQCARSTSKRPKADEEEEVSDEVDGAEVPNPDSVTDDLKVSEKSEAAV
ALR H2O2 inh – inhibitors of human sulfhydryl oxidase ALR | P55789 | purified ALR, DTT oxidation, H2O2 HRP-luminol luminescence | inhibition, % (no concentration beside the values) | hit rate 3.8% among 290,000 | AID 485317;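 active = mean replicate inhibition above about 79%, with every replicate also reaching it, limit read from the data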
Target sequence (P55789 whole entry, looked up): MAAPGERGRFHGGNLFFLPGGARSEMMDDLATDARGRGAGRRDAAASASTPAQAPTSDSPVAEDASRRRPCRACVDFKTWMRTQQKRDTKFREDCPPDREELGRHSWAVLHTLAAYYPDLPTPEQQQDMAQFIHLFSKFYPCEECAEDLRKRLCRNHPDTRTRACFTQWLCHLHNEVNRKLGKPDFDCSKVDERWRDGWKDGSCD
M18AAP inhibitor – PfM18AAP enzyme inhibition. recombinant PfM18AAP, H-Glu-NHMec fluorogenic cleavage. inhibition, % at 7.35 µM. hit rate 1.2% among 290,000;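 active = inhibition above the campaign mean inhibition over all tested compounds plus 3 SD, cut at about 28% in these data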;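 also: 0% = plate median of test compound wells and 100% = 2 mM ZnCl2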
SMARCA2 activ – SMARCA2 function activation, primary screen; activation, % at 9.1 µM; hit rate 1% among 370,000; MG213 cells, MMTV-luciferase reporter, dexamethasone, overnight; AID 652017; in the data active = activation above about 7.8%;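 also: 0% = vehicle wells and 100% = reference activator wells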
MIN6 prolif-1 – MIN6 beta-cell proliferation induction; AID 2380; hit rate 0.29% among 330,000; proliferation, % at 10 µM; MIN6 cells proliferation, ATPlite luminescence, 48 h; cells starved in 0.2% serum; 100% = growth in 10% serum;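 active = compounds whose signal lies at least 3.5 SD above the mean of all wells on their plate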;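 also: 0% = DMSO-treated cells in low-serum medium and 100% = 10% serum control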
Exocytosis inh – blocks lytic granule exocytosis; hit rate 0.66% among 360,000; inhibition, % at 10 µM; TALL-104 LAMP-1 surface exposure, flow cytometry; cells stimulated with thapsigargin and PMA;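 active = inhibition above about 55%, limit read from the data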
MIN6 prolif-2 – confirmation of inducers of beta-cell replication in MIN6 cells | shares compounds with MIN6 prolif-1 | MIN6 beta-cell proliferation, ATPlite luminescence, 48 h; cells kept in 0.2% serum; scaled between 0.2% and 10% serum | proliferation increase, % at 50 µM | 920 tested, under 10 active;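 active = proliferation increase above 40% at any of the four tested concentrations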
Numbers without * were called inactive; ? = inconclusive; . = no result given. This is a sample that favours compounds with a hit; in the whole collection about 5.4% have one here.

SMILES	GASC-1 inh	ALR H2O2 inh	M18AAP inhibitor	SMARCA2 activ	MIN6 prolif-1	Exocytosis inh	MIN6 prolif-2
O=S1(=O)CC(N2CCC(c3ccccc3)CC2)CN1Cc1cn(Cc2ccc(C(F)(F)F)cc2)nn1 (configuration not stated)	.	.	.	-4	.	.	.
CC(C)CCNC(=O)COC(=O)/C=C/c1ccc2ccccc2n1	3	97*	5	-3	7.2*	-3	-2
CC1CN(Cc2nc3c(c(=O)n(C)c(=O)n3C)n2CC(=O)c2ccccc2)CC(C)O1 (configuration not stated)	-6	-7	-9	-2	-1	1	.
O=C(NCCC1CCCCN1S(=O)(=O)c1ccccc1)C(=O)NC1CC1 (configuration not stated)	6	-1	.	3	12*	-2	-1
COc1cc2c(cc1O)[C@@H]1Cc3cc(OC)c(OC)cc3C(C2)N1C	-2	35	.	0	1	-3	.
CC1Oc2ccccc2N(CC(=O)N(Cc2ccccc2)Cc2ccccn2)C1=O (configuration not stated)	0	1	-2	1	10*	-1	-1
c1csc(-c2nnsc2-c2nc3ccccc3[nH]2)c1	-13	29	6	6	-2	1	.
CCOC(=O)C1CCN(C(=O)C2(NC(=O)Nc3ccc(F)cc3F)CCCCC2)CC1	-8	-19	2	-2	7.6*	11	-1
CCOC(=O)C1CSCCS(=O)(=O)N1Cc1ccccc1C (configuration not stated)	.	.	.	-6	.	.	.
COCCOC(=O)c1c(C)oc2ccc(NS(=O)(=O)c3ccccc3)cc12	4	42	11	0	5.0*	-2	-6
CCCC(=O)N1CCC(C(=O)NC2CCCc3ccccc32)CC1 (configuration not stated)	.	.	.	-4	.	.	.
COc1cc2c(cc1OC)C(COc1ccccc1OC)N(C(=O)c1ccco1)CC2 (configuration not stated)	-3	-8	-10	1	8.8*	-4	0
CSC1=NSC2=NC(=O)/C(=C\c3cccs3)C(=N)N12	1	0	-5	2	.	3	.
C[C@H]1C2CC(OC(=O)Nc3ccc4c(c3)OCO4)C(C2)[C@H]2CCCCN21 (some centres not stated)	.	.	.	-2	.	.	.
O=C(CSc1nnc(Cc2ccccc2)n1Cc1ccco1)NC12CC3CC(CC(C3)C1)C2	38	-7	1	-2	-4	0	.
O=c1c2ccccc2nc(SCc2cn3ccsc3n2)n1-c1ccccc1	2	9	-2	1	6.1*	1	-6
CCOc1ccc(C(=O)NCC(=O)OCCCC(=O)c2ccc(F)cc2)cc1OCC	2	4	.	-2	14*	-13	-2
CC12CCCCN1CCCc1c2[nH]c2ccccc12 (configuration not stated)	0	11	5	-2	5.5*	3	-6
Cc1cccc(CCNC(=O)Cn2ncc3c2-c2cc(C)ccc2OC3)c1	.	.	.	-1	.	.	.
COC(=O)c1cc2c(c3c4cc(OC)ccc4n(S(=O)(=O)c4ccc(OC)cc4)c13)C(=O)N(C1CCCCC1)C2	.	.	.	1	.	.	.
C=CCN1C(C(=O)OCC)CSCCS1(=O)=O (configuration not stated)	.	.	.	-3	.	.	.
O=C(c1ccccc1)N1CCCC(c2ccc(Cl)cc2)=N1	?	2	-1	-3	5.4*	6	-6
Cc1cccc(C(=O)Nc2nc3ncccn3c2-c2ccc(C(F)(F)F)cc2)c1	.	.	.	-2	.	.	.
CCN(C(=O)[C@@H]1CC(=O)O[C@@H]1c1ccccc1)c1ccccc1	.	.	.	0	.	.	.
CN1c2ccccc2C(C)(C)C12C=Nc1c(ccc3ccccc13)O2 (configuration not stated)	0	-34	11	0	-4	0	.
SMILES	GASC-1 inh	ALR H2O2 inh	M18AAP inhibitor	SMARCA2 activ	MIN6 prolif-1	Exocytosis inh	MIN6 prolif-2
Cc1ccccc1CNC(=O)c1csc([C@@H]2C[C@H](O)[C@@H](CO)O2)n1	.	.	.	-2	.	1	.
CC(=O)c1cccc(NC(=O)Nc2cccnc2)c1	7	-3	-12	-4	7.9*	-3	5
COC(=O)CSc1nnc(-c2ccco2)n1-c1ccc(C)cc1	-4	-1	4	1	7.4*	-1	2
Cc1ccccc1NC(=O)C1CCCN1S(=O)(=O)c1cccnc1 (configuration not stated)	.	.	.	3	.	.	.
CN(c1ccc(C(=O)Nc2cccnc2)cc1)S(=O)(=O)c1ccccc1	-9	1	-4	-4	0.0*	14	2
COCCCN1C(=O)[C@H](CC(=O)NCc2cccs2)[C@]2(C(=O)OC)CCCCC=C12	.	.	.	-2	.	.	.
COc1cccc(C(=O)Nc2ccc3c(c2)C(=O)NC3=O)c1	9	.	3	1	9.1*	-3	0
C=CCNC(=O)c1ccccc1NC(=O)COc1ccccc1	-4	-2	-4	-3	8.4*	-1	1
CC(=O)c1c(C)nc2cc(Cl)ccc2c1N	-2	-8	-1	0	5.5*	4	6
COc1ccc2[nH]c(=O)c(CN(C(=O)c3ccncc3)C(C)(C)C)cc2c1	1	-49	-5	0	13*	-2	1
Cc1cccc(C(=O)OCC(=O)Nc2c(C)n(C)n(-c3ccccc3)c2=O)c1	5	.	.	3	3	0	.
O=C(/C=C/c1ccco1)NCc1ccccn1	-1	2	2	1	9.4*	-1	2
CCCn1c(N)c(C(=O)COC(=O)/C=C/c2ccc(OC(F)F)c(OC)c2)c(=O)[nH]c1=O	0	-2	.	-1	7.4*	3	-1
COc1cccc(-n2nc(C(C)=O)c(C#N)c2-c2ccco2)c1	3	-20	5	5	9.4*	0	2
COc1ccc(C(=O)N2CCCC(Nc3ccc(F)c(F)c3)C2)c(OC)n1 (configuration not stated)	-1	20	2	2	-2	0	.
COC(=O)[C@@]12C[C@@H](CC(=O)NCCCCc3ccccc3)C(=O)N(Cc3ccc4c(c3)OCO4)C1=CCC(C)(C)C2	.	.	.	-4	.	7	.
c1csc(Cc2nn3c(-c4ccncc4)nnc3s2)c1	-7	0	7	-2	7.3*	3	4
Cc1[nH]c2ccccc2c1Cc1n[nH]c(=S)n1C	-26	48	13	0	-2	-2	.
CCNS(=O)(=O)c1ccc(NC(=O)c2cccnc2)cc1	1	-3	4	-2	11*	-2	-2
C=CCNC(=O)c1onc(CSc2ccccc2)c1C(=O)NCC=C	11	.	.	3	2	-6	.
CC(C)Cn1c(N)c(/C=N/NC(=O)c2ccc(Cl)cc2)c(=O)n(C)c1=O	2	0	5	3	6.5*	-5	-1
